PBM binding z-score data for 40 sequences are collected here from the supplement of paper PMC6555819.

In this experiment the test system is VDR:RXRa (NR concentration 270 nM, RXRa partner concentration 90 nM). Description: PBM binding z-score (relative to random genomic background probes); higher = stronger binding; sequences stand for … in GC…GCGATTGACAGCGTAGAATGAAGG
The protocol: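 Protein-binding microarray (Agilent 4x180K custom design, double-stranded 60-nt probes: 5' GC cap, 34-nt variable region, 24-nt constant primer region; full probe sequence given). Purified or IVT nuclear receptor:RXRα heterodimers (3:1 NR:RXRα, mostly 270:90 nM) or homodimers were incubated for 1 h in PBS with 2% milk and no ligand, then detected with Alexa488 antibodies. Fluorescence from o1-orientation probes (~5 replicates averaged) was converted to z-scores against 500 random hg19 background probes. Variable regions are seed direct-repeat (DR0–DR5) sites, all their single-nucleotide variants and half-site ablations.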
In turn, TAGCCTAGGTCATGCGGGCCACTATAGTGTCGGC registered a PBM binding z-score of 3.58. The figure for ATCGAAATGTCGAGGTGAGTATAGAGAAAGGGAA is -0.253; for AGAATGAGGTTATACGTAGTTCAGGGAAGAAAGT it is 3.09. The figure for CCTAGTTGGTAAGGAGGTCACACACCGGATATGA is 3.53.

In the case of CCTCCAAGGTCAGAGAGGTCAGTGAATGCCGAGT, the PBM binding z-score came out at 7.22. Regarding TGATATAGGTAATACAGGTGAAAGTCGGCATCTA, the PBM binding z-score came to 0.523. In turn, GCTTACGCGTCAAAGGTTATAGCATGAATAGAAT had a PBM binding z-score of 1.12. The figure for CGAACCAGGTCAAGGACAGTGAATCTCCGCACGC is 2.22; for TCTCGGAGGACACGAAGGTCGGAGCTTTCCAGAG it is 0.528. For the sequence TCTCGGAGGACACTAAGGTCAGAGCTTTCCAGAG, the PBM binding z-score amounted to 3.31. For the sequence AGAACGAGGGCGCGCTGAGTTGATAGCAGAGTAG, the PBM binding z-score worked out at 0.589. AGAACGAGGGCACGCTGAGTTGAGAGCAGAGTAG yielded a PBM binding z-score of 1.59.

Regarding CCTATTGGGCCAAAAAGGTCATTGATGCCGATAA, the PBM binding z-score is 5.02. Take CCTTACGGGTCACTGCCAGGTTATAGCATTTGGA: the PBM binding z-score amounted to 3.73. ATCGAAAAGTCGAGGTGAGTATAGAGAAAGGGAA: the PBM binding z-score was -0.237. The figure for CGAACTAGGTCATCCAGGACATTGAATACATTGA is 5.52. The figure for GTACCCAGGTGAATAGGTCGTTGATGAGTAGGCG is 0.54. Turning to GCGACTGGGGCAAAGCACGTTACCATAAGGTTGG, the PBM binding z-score was -0.469.

In the case of ATATGTAGGTTAAGGGGCATTCAGGTTGGTTCGC, the PBM binding z-score was found to be 2.2.

AATACAGAGTCACTAGGCCAGAGTAGGTACGAAT displayed a PBM binding z-score of -0.0941. The figure for CGTCCACGGTCAAAGGTCAGTGAAGAGATGACGG is 3.76. The figure for CCGAGTAGGTTATGGGGCGTTCAGGCAACGGTGA is 0.0035. The figure for TGTCAAAGTTCAAAGATAACGTAAGTATCCACAC is 4.23. Turning to CCTACTAGGCCACGAAAGGTCATTGATTCAGTGA, the PBM binding z-score stood at 4.42.

AGAGTGAGGTTAAGATCAGGGAAACAGAATACAT had a PBM binding z-score of 1.62. The figure for ATCGAAAGGTCGAGGTGAGTAGAGAGAAAGGGAA is 2.27; for AGAATGAGGTTACCAAAGATCACGGAAACGCTTG it is 1.97. In turn, CCACACAGGTGAGAAGGTAACTCAGCCTCGATTA came in with a PBM binding z-score of 0.0106. ACTAGCAGGCCAAGTCTGGGTCACTCAAACAAAG yielded a PBM binding z-score of 0.77. The figure for GCTGCTAGGTCAGGTTGGTCATCTAACGGGTACG is 1.25; for TCTTGTAGCTCAGCAGGTTAAGAAAGCTGGCCAA it is -0.236. The figure for CGTCCAAGGTCACTGCTAGGTCAGTGAAAGCATT is 5.09; for AGAATGAGGGCAATGAGTTGATAGCACGGGTGGC it is 4.98. As for CGTCCAAGATCAAAGGTCAGTGAAGAGATGACGG, the PBM binding z-score worked out at 3.08. The figure for AGAATGAGGTTATAAGTAGATCAGGGAAGAAAGT is 1.26. The figure for TCGAGTAGCTTAGTCGGGGCATTCAGCCAACATA is -0.32; for CATACAGGGTCAGCGAGGCCAGAGTAGGGACGGC it is 5.93; for CAAACTAGGTCCAGGTCAAAGTCGGTTTGTGCCA it is 3.06. The figure for TCATATAGGTCAATGCTAGGTGAAAGTCCGATCT is 2.9; for ATCTCTAGGTAACCTAGTTCAGTGAATGCCGAAC it is 1.96.
